By AC50 is commonly meant the midpoint of the concentration-response curve, whichever way the signal moves.

SMILES strings stand for the structures. Results filed as inconclusive are left out. Calls of active or inactive are those of the source. How the source made its calls: active means hit-call score of the fitted dose curve at least 0.9, where 1 is the maximum; inconclusive means response in the unintended direction; inactive means score below 0.9.

For this test, the target named is human CYP1B1, CYP1B1 (gene 1545) (UniProt Q16678). The experiment in a line: NVS_ADME_hCYP1B1: NovaScreen (NVS) CYP450-related Enzyme Activity (ADME) Assay for human CYP1B1. The procedure:
NVS_ADME_hCYP1B1 is a biochemical, single-readout assay that uses extracted gene-proteins in a cell-free assay. Measurements were taken 1 hour after chemical dosing in a 96-well plate.NVS_ADME_hCYP1B1 is one of one assay component(s) measured or calculated from the NVS_ADME_hCYP1B1 assay. It is designed to make measurements of enzyme activity, a form of enzyme reporter, as detected with fluorescence intensity signals by Fluorescence technology.Data from the assay component NVS_ADME_hCYP1B1 was analyzed into 1 assay endpoint. This assay endpoint, NVS_ADME_hCYP1B1, was analyzed in the positive analysis fitting direction relative to Acetonitrile as the negative control and baseline of activity. Using a type of enzyme reporter, loss-of-signal activity can be used to understand changes in the enzymatic activity as they relate to the gene CYP1B1. Furthermore, this assay endpoint can be referred to as a primary readout, because this assay has produced multiple assay endpoints where this one serves a enzymatic activity function. To generalize the intended target to other relatable targets, this assay endpoint is annotated to the cyp intended target family, where the subfamily is xenobiotic metabolism. […]

Chain of human CYP1B1, CYP1B1 (gene 1545) (Q16678 whole entry, looked up): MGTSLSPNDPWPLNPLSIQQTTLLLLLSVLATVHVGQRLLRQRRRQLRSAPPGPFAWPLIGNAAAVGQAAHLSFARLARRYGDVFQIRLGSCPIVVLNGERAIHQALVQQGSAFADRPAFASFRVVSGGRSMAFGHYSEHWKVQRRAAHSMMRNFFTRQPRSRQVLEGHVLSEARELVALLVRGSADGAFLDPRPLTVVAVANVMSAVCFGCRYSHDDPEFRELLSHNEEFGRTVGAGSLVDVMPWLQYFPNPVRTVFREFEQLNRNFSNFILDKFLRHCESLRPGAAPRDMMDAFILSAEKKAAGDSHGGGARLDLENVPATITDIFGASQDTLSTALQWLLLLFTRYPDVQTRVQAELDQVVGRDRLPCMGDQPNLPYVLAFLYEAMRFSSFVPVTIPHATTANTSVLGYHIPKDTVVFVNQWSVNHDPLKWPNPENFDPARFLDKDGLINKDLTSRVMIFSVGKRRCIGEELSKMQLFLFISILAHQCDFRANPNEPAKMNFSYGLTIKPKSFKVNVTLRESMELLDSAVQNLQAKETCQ

For the compound `C#CCOC(=O)[C@@H](C)Oc1ccc(Oc2ncc(Cl)cc2F)cc1`, the AC50 is 2.14 µM (active).

In the case of `c1ccc2[nH]c(-c3cscn3)nc2c1`, the concentration at half-maximal activity (AC50) is 6.26 µM (active).

The record behind these values is PubChem BioAssay AID2283097 (EPA ToxCast).
